esBAF inh: blocks esBAF chromatin remodeling in mouse ES cells | Bmi1-luciferase knock-in reporter, 24 h; 100% = twice the neutral-well signal | reporter increase, % at 12.5 µM | 350,000 compounds, 2% hits; in the data active = activation above about 40%;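 note: 0% = median of the plate's neutral control wells and 100% = double that signal; a rise in the Bmi1 reporter signal indicates esBAF inhibition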
CDK5 p35 inh: CDK5/p35 (human) kinase inhibition | Q00535+Q15078 | Recombinant CDK5/p35, ADP-Glo luminescence, 60 min | inhibition, % at 10 µM | 330,000 compounds, 0.01% hits | AID 488839;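 active = highest replicate inhibition of at least 50% and at least 75% of replicates reaching 50%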;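 note: plate controls were DMSO neutral control for no effect and GW8510 at 10 µM for full effect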
Target sequence (Q00535 whole entry, looked up): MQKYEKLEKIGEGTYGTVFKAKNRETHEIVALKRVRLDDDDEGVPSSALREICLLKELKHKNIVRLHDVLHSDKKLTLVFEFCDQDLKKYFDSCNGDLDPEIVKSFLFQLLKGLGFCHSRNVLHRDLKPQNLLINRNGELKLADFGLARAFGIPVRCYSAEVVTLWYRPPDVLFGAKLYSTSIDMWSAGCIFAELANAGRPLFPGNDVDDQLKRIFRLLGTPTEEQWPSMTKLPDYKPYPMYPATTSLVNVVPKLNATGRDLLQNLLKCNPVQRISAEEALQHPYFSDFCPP
Target sequence (Q15078 whole entry, looked up): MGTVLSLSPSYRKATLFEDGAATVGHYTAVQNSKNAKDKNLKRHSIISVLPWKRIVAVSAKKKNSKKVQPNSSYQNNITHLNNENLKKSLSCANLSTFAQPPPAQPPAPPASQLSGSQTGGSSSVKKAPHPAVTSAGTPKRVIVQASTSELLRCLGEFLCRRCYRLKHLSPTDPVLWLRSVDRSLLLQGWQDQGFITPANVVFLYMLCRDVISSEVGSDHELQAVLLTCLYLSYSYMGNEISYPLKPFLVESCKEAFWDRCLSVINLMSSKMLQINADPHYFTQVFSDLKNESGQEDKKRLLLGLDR
Rtt109 Vps75: blocks Candida albicans Rtt109/Vps75 acetyltransferase activity; Q5AAJ8; purified Rtt109/Vps75, ThioGlo CoA-SH fluorescence, 4 h; inhibition, % at 34.9 µM; 330,000 compounds, 0.16% hits; AID 540336;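 active = inhibition of at least 50% in every replicate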
dFosB activator: mouse delta FosB homodimer activation | P13346 | purified delta FosB, TAMRA-CDK5 oligo fluorescence polarization; percent of positive-control signal above neutral wells | activation, % at 25 µM | 340,000 compounds, 0.99% hits | AID 493131;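 active = mean activation above about 17%, with every replicate also reaching it, limit read from the data, passing the limit was not always enough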
Dyrk1A ADPGlo: blocks rat Dyrk1A kinase activity; ADP-Glo luminescence, NFATc1 peptide; AID 504441; inhibition, % at 12.5 µM; 310,000 compounds, 0.43% hits; Q63470; in the data active = inhibition above about 50%;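 note: plate controls were vehicle with enzyme for no effect and no enzyme for full effect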
SMARCA2 activ: activators of SMARCA2 function; MG213 cells, MMTV-luciferase reporter, dexamethasone, overnight; 370,000 compounds, 1% hits; AID 652017; activation, % at 9.1 µM; in the data active = activation above about 7.8%;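 note: 0% = vehicle wells and 100% = reference activator wells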
Numbers without * were called inactive; ! = not confirmed by another sample. Only some compounds are listed: those with a hit (about 3.2% of all), similar ones and a draw of the others.

Screening C[C@@H]1CN([C@@H](C)CO)C(=O)c2cccc(NC(=O)Nc3ccc(F)cc3)c2O[C@@H]1CN(C)C(=O)NC1CCCCC1 returned esBAF inh 3.
Screening O=C(CCCC(=O)c1ccc(F)cc1)c1ccc(F)cc1 returned esBAF inh 55*, CDK5 p35 inh 0, Rtt109 Vps75 3, dFosB activator 0, Dyrk1A ADPGlo -3 and SMARCA2 activ 2.
COC(=O)CCS(=O)(=O)c1nc(-c2ccccc2)cc(C(F)(F)F)n1 was read as CDK5 p35 inh 1, Rtt109 Vps75 68*, dFosB activator -10 and Dyrk1A ADPGlo 6.
Screening COCC(=O)Nc1ccc2c(c1)C(=O)N(C)[C@@H]1CC[C@@H](CC(=O)N3CCc4ccccc4C3)O[C@@H]1CO2 returned esBAF inh -2.
COc1ccc(C(=O)NC(=C(Cl)Cl)S(=O)(=O)c2ccc(C)cc2)cc1 was read as CDK5 p35 inh -1, Rtt109 Vps75 -2, dFosB activator 23*, Dyrk1A ADPGlo -3 and SMARCA2 activ -1.
Cc1ccc(C(=O)COC(=O)c2cccc([N+](=O)[O-])c2)s1 was read as esBAF inh 46*, CDK5 p35 inh 0, Rtt109 Vps75 -5, dFosB activator 6, Dyrk1A ADPGlo -1 and SMARCA2 activ 1.
O=C(NCC1CC1)[C@H]1[C@H](CO)[C@H]2Cn3c(ccc(-c4ccccc4F)c3=O)[C@@H]1N2Cc1ccccc1 was read as esBAF inh 0.
`Cc1ccc(NCCC(=O)c2cccs2)cc1Cl` gave esBAF inh 55*, CDK5 p35 inh 1, Rtt109 Vps75 0, dFosB activator 2, Dyrk1A ADPGlo -1 and SMARCA2 activ 4.
For c1ccc(Cc2ccc(OCCn3cncn3)cc2)cc1 the results were esBAF inh 6, CDK5 p35 inh 2, Rtt109 Vps75 -5, dFosB activator -6, Dyrk1A ADPGlo -9 and SMARCA2 activ -2.
Screening Cc1ccc(NC(=S)c2ccc3ccccc3n2)c(C)c1 returned esBAF inh 53*, CDK5 p35 inh 0, Rtt109 Vps75 -4, dFosB activator -1, Dyrk1A ADPGlo 1 and SMARCA2 activ 3.
Screening O=C(CSC1=NS(=O)(=O)c2ccccc21)Nc1ccccc1 returned esBAF inh 50*, CDK5 p35 inh 0, Rtt109 Vps75 10, dFosB activator -8, Dyrk1A ADPGlo -1 and SMARCA2 activ 0.
`CC(=O)c1ccc(OCc2cc(C(=O)N(C)Cc3ccon3)no2)cc1` gave esBAF inh 2, CDK5 p35 inh 1, Rtt109 Vps75 2, dFosB activator -1, Dyrk1A ADPGlo 10 and SMARCA2 activ -1.
`COc1cccc(-c2ccc(SCc3ccccn3)nn2)c1` gave CDK5 p35 inh 6, Rtt109 Vps75 10, dFosB activator -23, Dyrk1A ADPGlo 7 and SMARCA2 activ 1.
`NC(CO)C(=O)NNCc1ccc(O)c(O)c1O` (centres undefined) gave esBAF inh 7, CDK5 p35 inh -1, Rtt109 Vps75 79*!, dFosB activator 1, Dyrk1A ADPGlo -2 and SMARCA2 activ -1.
Cc1ccccc1Nc1nnc(SCC2CCCCO2)s1 (centres undefined) was read as esBAF inh 16, CDK5 p35 inh 2, Rtt109 Vps75 51*, dFosB activator 0, Dyrk1A ADPGlo 3 and SMARCA2 activ 3.
For C[C@H]1CN([C@@H](C)CO)S(=O)(=O)c2ccc(C#CC(C)(C)O)cc2O[C@@H]1CN(C)C(=O)CC1CC1 the results were esBAF inh 4.
Screening Cc1nc(C2COc3ccccc3O2)sc1C(=O)O (centres undefined) returned esBAF inh 45*, CDK5 p35 inh 5, Rtt109 Vps75 -1, dFosB activator 2, Dyrk1A ADPGlo 22 and SMARCA2 activ -2.
For CNC[C@@H]1Oc2ccc(NC(=O)Nc3ccc(F)cc3)cc2CC(=O)N([C@H](C)CO)C[C@@H]1C the results were esBAF inh -3.
For C(=C\c1cc(/C=C/c2ccccc2)ncn1)/c1ccccc1 the results were esBAF inh 55*, CDK5 p35 inh 0, Rtt109 Vps75 -2, dFosB activator 0, Dyrk1A ADPGlo -5 and SMARCA2 activ 4.
Screening COc1cc(C2C3=C(Nc4nc(N)[nH]c(=O)c42)c2ccccc2C3=O)ccc1O (centres undefined) returned esBAF inh -1, CDK5 p35 inh -3, Rtt109 Vps75 -4, dFosB activator 43*, Dyrk1A ADPGlo 9 and SMARCA2 activ -3.
For COc1cc2c3c(c1)/C(=C1/SC(NC(C)=O)=NC1=O)C(=O)N3C(C)(C)C=C2C the results were esBAF inh -9, CDK5 p35 inh 1, Rtt109 Vps75 12, dFosB activator -9, Dyrk1A ADPGlo 1 and SMARCA2 activ 3.
O=C(N/N=C/c1cn(-c2ccccc2)nc1-c1ccc(F)cc1)c1ccc2c(c1)OCO2 was read as CDK5 p35 inh 0, Rtt109 Vps75 -10, dFosB activator 0, Dyrk1A ADPGlo 1 and SMARCA2 activ 1.
For O=C(O)c1ccc(N/N=C/c2cn(Cc3ccccc3F)c3ccccc23)cc1 the results were esBAF inh 54*, CDK5 p35 inh 1, Rtt109 Vps75 -2, dFosB activator -8, Dyrk1A ADPGlo 13 and SMARCA2 activ 2.
Screening CNC[C@H]1Oc2ncc(-c3ccccc3C)cc2C(=O)N([C@H](C)CO)C[C@H]1C returned esBAF inh 8.
Cc1ccc(S(=O)(=O)N[C@H]2C=C[C@H](CC(=O)N3CCN(c4ccccc4)CC3)O[C@@H]2CO)cc1 was read as esBAF inh 7.
`Cc1ccc2nc(NC(=O)CCNS(=O)(=O)c3ccc(Br)s3)sc2c1` gave esBAF inh 14, CDK5 p35 inh 1, Rtt109 Vps75 4, dFosB activator -4 and Dyrk1A ADPGlo 28.
`C[C@@H]1CN([C@@H](C)CO)C(=O)c2cc(NC(=O)C3CC3)ccc2O[C@@H]1CN(C)CC1CC1` gave esBAF inh 3.
`Cc1ccc(-c2cnc(-c3ccncc3)o2)cc1` gave esBAF inh 45*, CDK5 p35 inh 10, Rtt109 Vps75 -3, dFosB activator -19, Dyrk1A ADPGlo 33 and SMARCA2 activ 6.
`O=C(Nc1ccccc1N1CCOCC1)c1ccc2ccccc2n1` gave esBAF inh 59*, CDK5 p35 inh 1, Rtt109 Vps75 -9, dFosB activator -4, Dyrk1A ADPGlo 36 and SMARCA2 activ 6.
`C[C@@H]1CN([C@@H](C)CO)C(=O)Cc2cc(NC(=O)Nc3ccccc3)ccc2O[C@H]1CN(C)Cc1ccc(C(F)(F)F)cc1` gave esBAF inh -1.
Screening Cn1cc(Cl)c(/C(N)=N/OC(=O)c2ccccc2C(F)(F)F)n1 returned esBAF inh 51*, CDK5 p35 inh 0, Rtt109 Vps75 0, dFosB activator -7, Dyrk1A ADPGlo 2 and SMARCA2 activ 8.

Source: PubChem BioAssay (several laboratories)
